Sampled rows, rich in hits. Any-hit rate of the full collection: about 0.98%.
LANA-H2B inh = blocks KSHV LANA binding to histone H2A/H2B. cell-free LANA-H2A/H2B peptide, fluorescence polarization. inhibition, % (test concentration not listed). 320,000 tested, 0.6% active; in the data active = inhibition mostly above about 10%, no sharp cut-off; inactive = mostly below about 6.7%
RTF Ca sens inh = cardiac RTF calcium desensitization. inhibition, % at 7.15 µM. AID 493244. P19429+P45379. 340,000 tested, 0.12% active. IANBD-labeled cardiac RTF, Ca2+ fluorescence;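 active = inhibition above the mean inhibition of all tested compounds plus 3 SD, cut at about 17% in these data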;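 also: assay run at fixed EC70 calcium of 1.6 mM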
cardiac RTF act = increases calcium sensitivity of human cardiac regulated thin filaments | IANBD-labeled TnC RTF fluorescence at EC20 calcium; 0% EC20 calcium, 100% full calcium | activation, % at 7.2 µM | 340,000 tested, 0.24% active | AID 493008;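 active = activation above the mean over all tested compounds plus 3 SD, cut at about 30% in these data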;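 also: rise in fluorescence read as greater calcium sensitivity of cardiac thin filaments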
Keap1-Nrf2 PPI = Keap1-Nrf2 (human) interaction inhibition. Q14145. Keap1 Kelch-Nrf2 peptide fluorescence polarization, 1536-well. inhibition, % at 9.4 µM. 340,000 tested, 0.15% active. AID 504523; in the data active = inhibition above about 12%;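 also: human Keap1 Kelch domain with fluorescein labeled Nrf2 9mer peptide probe; higher means more block of Keap1 binding to Nrf2 peptide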
Target sequence (Q14145 whole entry, looked up, the tested form may be a part): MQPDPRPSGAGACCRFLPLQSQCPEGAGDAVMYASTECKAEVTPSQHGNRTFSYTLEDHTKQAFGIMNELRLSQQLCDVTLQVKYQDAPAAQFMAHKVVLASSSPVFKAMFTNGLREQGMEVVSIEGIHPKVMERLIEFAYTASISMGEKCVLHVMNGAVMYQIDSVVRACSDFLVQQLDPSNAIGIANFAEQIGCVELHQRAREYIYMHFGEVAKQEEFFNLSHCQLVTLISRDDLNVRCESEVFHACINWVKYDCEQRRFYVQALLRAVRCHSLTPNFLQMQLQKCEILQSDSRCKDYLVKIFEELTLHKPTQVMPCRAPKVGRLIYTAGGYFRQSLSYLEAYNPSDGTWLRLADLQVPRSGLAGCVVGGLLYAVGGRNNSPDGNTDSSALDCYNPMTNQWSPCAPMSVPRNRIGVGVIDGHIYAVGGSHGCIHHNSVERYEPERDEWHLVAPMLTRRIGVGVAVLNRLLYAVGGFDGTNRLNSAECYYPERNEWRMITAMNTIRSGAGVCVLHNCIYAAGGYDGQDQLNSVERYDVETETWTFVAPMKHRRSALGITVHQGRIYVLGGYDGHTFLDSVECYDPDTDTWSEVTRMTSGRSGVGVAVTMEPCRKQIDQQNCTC
LANA DNA inh = blocks KSHV LANA C-terminal domain binding to DNA. MBP-C-LANA/FAM-LBS DNA binding, fluorescence polarization. inhibition, % at 9 µM. 340,000 tested, 0.078% active. AID 504423;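 active = highest replicate inhibition at or above 60% at 9 µM, even if other replicates fall short; inactive = all replicates below 60% inhibition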
Hits are given with their value; 0 = inactive; - = no result given; + = active, no number; ! = not active in a repeat.

SMILES	LANA-H2B inh	RTF Ca sens inh	cardiac RTF act	Keap1-Nrf2 PPI	LANA DNA inh
CCN(C(=O)COC(=O)CN(C)S(=O)(=O)c1ccc(NC(C)=O)cc1)C1CCS(=O)(=O)C1 (stereo not given)	0	0	0	0	0
CCOC(=O)c1ccc(NS(=O)(=O)c2ccc3c(c2)oc(=O)n3C)cc1	32	0	0	0	0
CCc1ccc(C(=O)NNC(=O)c2c(CC)noc2C)cc1	0	0	0	0	0
O=C(CCNC(=O)c1ccc(Br)cc1)NCc1cccnc1	22	0	0	0	0
COc1cccc(C2C=C(c3ccc(Br)s3)Nc3ncnn32)c1OC (stereo not given)	0	0	37.1	0	0
O=C(N=c1ccn(-c2nc3ccccc3nc2NS(=O)(=O)c2ccc(Cl)cc2)cc1)c1ccccc1Cl	15	-	-	-	-
O=C1C=CC(=O)N1c1ccc2c(c1)C(NC(=O)C(F)(F)F)c1ccccc1-2 (stereo not given)	-	0	0	0	0
O=C1c2ccccc2C(=O)N1CCCSc1nc2ccccc2o1	15	0	0	0	0
CC1Oc2ccccc2N(CC(=O)NCCN2CCOCC2)C1=O (stereo not given)	0	0	0	0	0
COc1ccc(OC)c(CC(=O)Nc2cc(S(=O)(=O)N3CCCCC3)ccc2C)c1	71	0	0	0	0
O=C(CN1CCc2[nH]c3ccccc3c2C1)N1CCCCC1	18	0	0	0	0
O=C(CSCc1cnn(-c2ccccc2)c1-n1cccc1)NCc1cccnc1	0	0	0	0	80
CCCCNc1ccc2c3c(cccc13)C(=O)N(CCCC)C2=O	-	0	+	0	0
C/C(=C\c1ccc2c(c1)OCO2)C1Nc2cccc3cccc(c23)N1	0	0	0	0	62.3
CC1CCCCC1NC(=O)/C(C#N)=C/c1ccccc1F (stereo not given)	0	0	0	0	0
COc1cc(OC)c(OC)cc1/C=C/C(=O)c1ccc(NS(=O)(=O)c2ccc(C)cc2)cc1	0	0	35	0	0
O=C(NCc1cccc(C(F)(F)F)c1)C1CC(c2ccccc2C(F)(F)F)=NO1 (stereo not given)	0	0	0	0	0
C[n+]1ccccc1/C=N/O	18!	0	0	0	0
CCCCn1c(O)c(/C=C2\C=NN=C2c2ccccc2)sc1=S	0	0	0	0	0
CC(=O)N(C(C)=O)N1C(=O)c2cccc3c(N4CCOCC4)ccc(c23)C1=O	55	0	0	0	0
Cc1ccc(-n2nc(C)c3c(C)cc(=O)[nH]c32)cc1	0	0	0	0	0
Cc1ccccc1NC(=O)CN1C(=O)COc2ccc(S(=O)(=O)N3CCCC3)cc21	14	0	0	0	0
COCCN(CCOC)Cc1c(O)ccc2c1O/C(=C\c1ccc(C)o1)C2=O	0	0	146.8	0	0
Nc1ccc(N)c(C(=O)O)c1	-0.2	0	0	0	110
c1ccc(CSc2nnc(-c3ccco3)n2Cc2ccco2)cc1	0	0	0	0	0
SMILES	LANA-H2B inh	RTF Ca sens inh	cardiac RTF act	Keap1-Nrf2 PPI	LANA DNA inh
CC(C)NC(=O)c1ccc(C(C)C)cc1	0	0	0	0	0
COc1ccccc1CNC(=O)c1cc(S(=O)(=O)N2CCOCC2)cn1C	0	0	0	0	0
NC(=O)CSc1nc(-c2ccccc2)c(-c2ccccc2)o1	0	0	0	0	0
Cc1ccc2c(c1)cc1c(=O)n(CC(=O)NCc3ccccn3)nc(C)n12	0	0	0	0	0
N=c1oc2c3c4c(cc2cc1C(=O)Nc1ccccc1)CCCN4CCC3	0	0	+	0	0
CCC(CC)CN1CCC(CN2C(=S)NC[C@@H]2[C@@H](C)CC)CC1	-	0	0	0	0
Cc1ccc(OCc2nnc(SCC(=O)CC(=O)Nc3ccccc3)o2)cc1	17	0	0	0	0
O=c1c2cc(O)c(O)cc2oc2cc(O)c(C3OC(CO)C(O)C(O)C3O)c(O)c12 (stereo not given)	0	0	0	0	67
CN1C(c2ccccc2)CC(=NO)CC1c1ccccc1 (stereo not given)	0	0	0	0	0
Cn1[nH]c(-c2ccccc2)c(/C=N/O)c1=O	29	-	-	0	0
Oc1ccc(N=Nc2ccccc2)o1	0	0	0	0	0
CCOC(=O)C1CCCN(C(=O)c2cccc(S(=O)(=O)N(C)c3ccc(C)cc3)c2)C1 (stereo not given)	0	0	0	0	0
C[C@]12CC[C@H](O)C[C@@H]1CC[C@@H]1[C@@H]2CC[C@@]2(C)[C@H]1CCC(=O)[C@]21CCCO1	-	0	0	0	0
COc1cc(/C=C/CN2CCN(Cc3ccc(C)o3)C(CCO)C2)ccc1O (stereo not given)	0	0	0	0	0
CCC1CCCCN1C(=O)COc1ccc2c3c(c(=O)oc2c1)CCC3 (stereo not given)	31.5	0	0	0	0
